IL1B secr inh: inflammasome signaling inhibition, IL-1 beta readout | activity change, % at 57.5 µM | THP-1 LPS/ATP IL-1B secretion, AlphaLISA, 16 h; hits give low values | AID 743279 | 360,000 tested, 4.7% active; in the data active means activity change below about -50%; inconclusive means mostly about -30% to -49%
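Secreted IL-1B measured by AlphaLISA bead assay after 16 h compound exposure of THP-1 cells; compounds (final up to 57.5 uM) added 1 h before LPS (250 ng/mL) and ATP (1.25 mM) stimulation; lower signal means less secretion.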
TDP1 inh: blocks human tyrosyl-DNA phosphodiesterase 1; Q9NUW8; recombinant TDP1, AlphaScreen DNA substrate cleavage; Potency, µM (highest dose often 130 µM), for inactives: at the top dose activity change, negative = inhibition, hits mostly inhibitors; 350,000 tested, 0.28% active; further: potency means the concentration at half of the fitted maximal effect; nearly all actives have a fitted effect of over 40% in size
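Tdp1 1 nM final; 15 min RT w/ cpd; substrate 15 nM, 5 min; beads 10 ug/ml, 10 min; AlphaScreen read. Neg ctrl: no enzyme.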
Six1-Eya2 inh: inhibitors of human Six1/Eya2 interaction; Q15475+O00167; AlphaScreen GST-Six1/His-Eya2 binding, biochemical; hits give low values; activity change, % (no concentration beside the values); 360,000 tested, 0.56% active; AID 651725; in the data active means activity change below about -65%; inconclusive means mostly about -30% to -63%
Target sequence (O00167 whole entry, looked up): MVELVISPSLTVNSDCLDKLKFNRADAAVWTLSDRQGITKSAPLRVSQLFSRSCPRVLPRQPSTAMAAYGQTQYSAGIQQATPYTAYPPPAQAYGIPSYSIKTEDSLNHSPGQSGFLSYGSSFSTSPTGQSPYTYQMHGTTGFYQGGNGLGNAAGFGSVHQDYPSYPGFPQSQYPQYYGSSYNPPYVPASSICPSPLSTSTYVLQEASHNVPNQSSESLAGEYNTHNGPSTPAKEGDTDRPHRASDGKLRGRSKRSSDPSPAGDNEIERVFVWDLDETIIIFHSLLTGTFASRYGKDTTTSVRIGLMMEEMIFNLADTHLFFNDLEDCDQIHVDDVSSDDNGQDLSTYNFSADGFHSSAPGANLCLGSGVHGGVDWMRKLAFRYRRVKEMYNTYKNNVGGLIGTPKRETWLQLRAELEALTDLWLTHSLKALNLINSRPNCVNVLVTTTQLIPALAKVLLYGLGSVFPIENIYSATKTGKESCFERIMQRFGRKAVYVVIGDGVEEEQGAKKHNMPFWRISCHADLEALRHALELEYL
Target sequence (Q15475 whole entry, looked up): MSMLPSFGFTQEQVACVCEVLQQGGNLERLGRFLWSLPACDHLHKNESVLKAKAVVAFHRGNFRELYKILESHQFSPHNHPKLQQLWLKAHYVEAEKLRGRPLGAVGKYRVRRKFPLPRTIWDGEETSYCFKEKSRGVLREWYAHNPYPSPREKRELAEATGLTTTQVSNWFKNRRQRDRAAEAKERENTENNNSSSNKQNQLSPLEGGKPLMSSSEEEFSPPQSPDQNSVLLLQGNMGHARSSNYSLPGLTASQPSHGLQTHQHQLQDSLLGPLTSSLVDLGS
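GST-Six1 + His-Eya2 (5X stock: 250/500 nM); Tris pH 8.0, 300 mM NaCl, 0.05% BSA, 0.02% Tween 20; GSH donor/Ni acceptor beads; 1 h 37 °C dark; AlphaScreen readout.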
CtBP-E1A blk: blocks the CtBP interaction with E1A. 340,000 tested, 0.49% active. AlphaScreen GST-E1A/His-CtBP binding, 1536-well; hits give low values. AID 651724. activity change, % (no concentration beside the values); in the data active means activity change below about -65%; inconclusive means mostly about -30% to -63%
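Homogeneous bead-based format: GST-tagged E1A captured on glutathione donor beads, His-tagged CtBP on nickel acceptor beads; compounds precede bead addition by 2 h at 37 °C.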
DT40 TDP1 no CPT: qHTS for Inhibitors of human tyrosyl-DNA phosphodiesterase 1 (TDP1): qHTS in cells in absence of CPT. DT40 Tdp1-/- hTDP1 cells, no CPT, ATP luminescence, 48 h. Potency, µM (highest dose often 46.2 µM), inactives show top-dose activity change, negative = growth inhibition, actives largely listed as inhibitors. 420,000 tested, 15% active. AID 686978, 2013; further: potency means the concentration at half of the fitted maximal effect; nearly all actives have a fitted effect of over 55% in size
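Readout: luminescence from CellTiter-Glo after 30 min in the dark at RT. Cells: DT40 Tdp1-/- with stable hTDP1, 400/well. Exposure: compounds alone, ≥48 hr, 37 °C.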
DT40 TDP1 CPT: DT40-hTDP1 cell growth loss with CPT; chicken DT40 Tdp1-/-;hTDP1 cells + 20 nM CPT, ATP luminescence, 48 h; Potency, µM (highest dose often 46.2 µM), for inactives: top-dose activity change, negative = growth inhibition, most hits filed as inhibitors; 420,000 tested, 12% active; AID 686979; further: potency means the concentration at half of the fitted maximal effect; nearly all actives have a fitted effect of over 55% in size
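Chicken DT40 Tdp1-/- cells stably complemented with human TDP1 were seeded at 400 cells/well in medium containing 20 nM camptothecin, exposed to pin-transferred compounds, and grown at 37 °C for at least 48 hr. Viability was read as ATP luminescence.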
The depositor's hits bear a star; ? = inconclusive; nt = not tested or not shown; [ ] = another dose, or the depositor's remark. Sampled rows, rich in hits. Any-hit rate of the full collection: about 18%. Unless noted, the call rests on the fitted dose curve; in most records, active means well fitted curve in the direction sought with a large enough effect; inconclusive means small, poorly fitted or top-dose-only effect, or another doubt; inactive means no such curve, though single readings can be large; an effect the other way counts as inactive or inconclusive. On the % scale 0 is the no-effect control and ±100 the full control effect.

SMILES	IL1B secr inh	TDP1 inh	Six1-Eya2 inh	CtBP-E1A blk	DT40 TDP1 no CPT	DT40 TDP1 CPT
O=C(NC1CCCC1)c1cnn2c(C(F)(F)F)cc(-c3ccco3)nc12	-7	-2%	-8	-20	?	-29%
O=C1NCC(=O)N2CCC[C@@H]12	0	nt	7	6	-19%	20%
c1c(CC2CCCC2)nnn1C[C@H]1CC[C@@H]([C@@H]2CC[C@H](Cn3cc(CC4CCCC4)nn3)O2)O1	12	nt	-8	7	?	?
CC(=O)c1c(C)nn(CC(O)COc2ccc3ccccc3c2)c1C (centres undefined)	-14	6%	-2	5	26µM*	?
C#C[C@]1(O)CC[C@H]2[C@@H]3CCc4cc(OC)ccc4[C@H]3CC[C@@]21C	8	2%	-1	4	21µM*	0.24µM*
O=C1c2ccccc2NC(c2ccc(Cl)cc2Cl)N1O (centres undefined)	57	5%	1	-3	16µM*	?
CCC1CCCCN1CCCNC(=O)c1ccc2nc(N3CCC(C)CC3)sc2c1 (centres undefined)	?	5%	2	-3	?	?
Cc1ccc(C)c(CN2CCC(CNC(=O)Nc3cccc(Cl)c3C)CC2)c1	-65*	nt	-6	2	?	?
CO[C@@H]1COC(=O)C/C=C\[C@H](C)[C@H](OC)COC(=O)[C@H]2CCCN2C(=O)C/C=C\[C@H]1C	nt	1%[21 µM]	nt	nt	nt	nt
CCCCOc1ccc(C2C(C(=O)c3ccc(C)o3)=C(O)C(=O)N2CC2CCCO2)cc1 (centres undefined)	-2	1%	-3	-23	23µM*	?
COc1cc(C)c(NC(=O)C(=S)N2CCCC2)cc1C	-14	-4%	0	20	13%	-5%
CC1=C(C(=O)N(C(C)C)C(C)C)CC(CC(=O)NCc2cccc3ccccc23)C(=O)N1Cc1ccc(C(C)(C)C)cc1 (centres undefined)	?	nt	4	-18	?	?
CN(C)CC(O)COC(c1ccc(Cl)cc1)c1ccc(Cl)cc1 (centres undefined)	-79*	-3%	-10	-9	21µM*	?
O=C(Cc1ccccc1)N/N=C/c1ccccc1OCc1ccc(Cl)cc1	-20	0%	-2	5	?	?
COc1cc2c(cc1OC)C(c1ccccc1N)=NCC2	-19	-3%	0	-9	21µM*	?
Cc1ccc(NC(=O)/C(=C\c2ccc([N+](=O)[O-])cc2)NC(=O)c2ccccc2)cc1	21	2%	-3	2	?	?
O=C(CSc1ncnc2sc3c(c12)CCC3)N1CCOCC1	14	-14%	0	-10	-22%	7%
COC(=O)[C@@]12C[C@@H](CC(=O)NCc3ccc(OC)c(OC)c3)C(=O)N(Cc3cccc4ccccc34)C1=CCC(C)(C)C2	-22	nt	-8	-12	?	?
Cc1ccc(/C=N/NC(=O)c2ccc(NC(=O)c3ccc(Cl)cc3)cc2)o1	14	nt	1	7	4%	5%
CCOc1ccc(S(=O)(=O)NCc2ccncc2)cc1NC(=O)c1ccccc1F	55	nt	2	-13	1.5µM*	-24%
C=C(C)COc1ccc(-c2ncncc2-c2ccc(Br)cc2)c(O)c1	-8	nt	-6	-6	-29%	-1%
Cc1cc(C)c2nc(NC(=O)C3CC(=O)N(Cc4ccco4)C3)sc2c1 (centres undefined)	-71*	5%	?	?	?	?
O=C(c1cccc(F)c1)N1CCN(CC2CC3C=CC2C3)CC1 (centres undefined)	-2	1%	-17	3	-12%	-4%
CCc1c(-c2cccc(Cl)c2)ncn1Cc1cccc(-c2ccccc2)c1	?	nt	-2	0	?	?
CC(=O)Nc1ccc(S(=O)(=O)NNC(=O)c2cccc3ccccc23)cc1	-7	3%	0	0	?	-22%
SMILES	IL1B secr inh	TDP1 inh	Six1-Eya2 inh	CtBP-E1A blk	DT40 TDP1 no CPT	DT40 TDP1 CPT
Cc1cccc(C)c1NC(=O)C(C1CC1)n1c(=O)c(-c2ccco2)nc2ccccc21 (centres undefined)	-3	nt	-24	-5	?	?
CCOC(=O)c1c(NC(=O)c2ccco2)sc(C(=O)N2CCCC2)c1C	-13	-2%	5	9	?	?
CCCCn1c(/N=C/c2ccc(N(C)C)cc2)nc2ccccc21	-15	5%	-22	-6	-12%	-24%
Cc1ccccc1N1CCN(C2=NC(=O)/C(=C/c3cn[nH]c3-c3ccccc3)S2)CC1	7	3%	-3	0	?	?
CCN1CCC(N(Cc2cccc(OC)c2)C(=O)Nc2cccc(C)c2C)CC1	nt	2%	nt	nt	23µM*	?
Cc1cc(C)c(OCC(=O)N(Cc2ccc(N(C)C)cc2)C2CCS(=O)(=O)C2)c(C)c1 (centres undefined)	-72*	10%	-27	-10	23µM*	-7%
C[C@@H]1CCCCO[C@H](CN(C)Cc2ccc(Cl)c(Cl)c2)[C@@H](C)CN([C@H](C)CO)C(=O)c2cc(N(C)C)ccc2O1	?	nt	-23	-27	23µM*	18µM*
O=C(COC(=O)c1ccc2c(c1)OCCO2)NCCc1ccccc1	13	-1%	5	7	-4%	-5%
O=C(Cc1cccc2ccccc12)NCCOc1ccccc1F	-84*	1%	18	-13	-24%	-27%
C(=C\c1c[nH]c2ccccc12)/c1cc[n+](C2CCCCC2)cc1	nt	nt	nt	nt	?	-12%
Cc1ccc(-n2nc(C(=O)N3CCN(c4cccc(C(F)(F)F)c4)CC3)c(=O)n(C)c2=O)cc1	nt	11%	nt	nt	18µM*	?
Cc1ccccc1CS(=O)(=O)c1ncc(Cl)c(C(=O)Nc2nnc(C(C)C)s2)n1	nt	0%	nt	nt	10µM*	8.2µM*
C=C1CCN(c2ccc(C(=O)NCc3ccccc3)cc2[N+](=O)[O-])CC1	0	nt	-9	-9	-18%	-27%
Cc1ccc(-c2cc(C(=O)N3CCN(C(=O)c4ccco4)CC3)no2)cc1	-14	3%	-2	4	-13%	?
COc1ccccc1N(C)S(=O)(=O)c1ccc(C(=O)NCC2CCCCC2)cc1	0	0%	-2	9	18µM*	?
O/N=C(/C[n+]1csc2ccccc21)c1ccccc1	nt	nt	nt	nt	1.1µM*	1.1µM*

High-throughput results (PubChem BioAssay)
